We go through 23 compounds from PubChem BioAssay (NCATS).

Common to all, as to assay: qHTS assay to identify novel small-molecules to repurpose for Merkel cell carcinoma treatment (AID 1296009); also: nearly all actives have a fitted effect of over 60% in size
The test system of test [1] is MCC-13. As to conditions: MCC and control cell lines, CellTiter-Glo viability, 72 h; series mostly up to 46 µM. The method, boiled down:
(§1)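 Cells were treated for 72 hr at 37 degree celsius with compounds in 8- or 11-point dose response. Viability was read by CellTiter-Glo luminescence, normalized to no-cell (cytotoxicity) and DMSO controls.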

Test [2] concerns MCC-26. As to conditions: MCC and control cell lines, CellTiter-Glo viability, 72 h; series mostly up to 46 µM. In short, it runs like this:
as §1

Test [3] deals with MKL-1. The note with it: MCC and control cell lines, CellTiter-Glo viability, 72 h; series mostly up to 46 µM. The method, boiled down:
as §1

In test [4] the test system is MKL-2. The note with it: MCC and control cell lines, CellTiter-Glo viability, 72 h; series mostly up to 46 µM. In short, it runs like this:
as §1

In test [5] the test system is WaGa. As to conditions: MCC and control cell lines, CellTiter-Glo viability, 72 h; series mostly up to 46 µM. The method, boiled down:
as §1

Test [6] relates to HACAT. As to conditions: MCC and control cell lines, CellTiter-Glo viability, 72 h; at 44.8 µM (top of the series) unless noted. In short, it runs like this:
as §1

For test [7], the system named is UISO. As to conditions: MCC and control cell lines, CellTiter-Glo viability, 72 h; series mostly up to 46 µM. The method, boiled down:
as §1

Test [8] deals with NIH3T3. The note with it: MCC and control cell lines, CellTiter-Glo viability, 72 h; at 44.8 µM (top of the series) unless noted. The method, boiled down: as §1

Records with an inconclusive call do not appear. Unmarked numbers belong to inactive results. Activity calls are given as the source filed them. Calls follow the shape of the dose curve; as a rule, active = well fitted inhibition curve with a large enough effect; inconclusive = small, poorly fitted or top-dose-only effect; inactive = flat fitted curve, though single readings scatter.
Potency is read from the fitted curve at half-maximal effect.

Regarding `CC(=O)N(C)C1(c2ccccc2)CCN(CCC[C@]2(c3ccc(Cl)c(Cl)c3)CCCN(C(=O)c3ccccc3)C2)CC1`, the Potency result in test [1], in test [2], in test [3] and in test [5] was “inactive” throughout. Further, the Potency in test [4] was 20.9 µM (active).
`CC=CCC(C)C(O)C1C(=O)NC(CC)C(=O)N(C)CC(=O)N(C)C(CC(C)C)C(=O)NC(C(C)C)C(=O)N(C)C(CC(C)C)C(=O)NC(C)C(=O)NC(C)C(=O)N(C)C(CC(C)C)C(=O)N(C)C(CC(C)C)C(=O)N(C)C(C(C)C)C(=O)N1C` (stereo unspecified): the compound was called inactive in test [6]. Moreover, the Potency result in test [1], in test [3] and in test [5] was “inactive” each time.
Take `CC=CC[C@@H](C)C(=O)[C@H]1C(=O)N[C@@H](C(C)C)C(=O)N(C)CC(=O)N(C)[C@@H](CC(C)C)C(=O)N[C@@H](C(C)C)C(=O)N(C)[C@@H](CC(C)C)C(=O)N[C@@H](C)C(=O)N[C@H](C)C(=O)N(C)[C@@H](CC(C)C)C(=O)N(C)[C@@H](CC(C)C)C(=O)N(C)[C@@H](C(C)C)C(=O)N1C`: the Potency result in test [1], in test [2], in test [3], in test [4], in test [7] and in test [5] was “inactive” each time.
On to `O=C(NCc1ccncc1)C12C[C@H]3C[C@@H](C1)CC(c1ccc(Cl)cc1)(C3)C2`, for which the Potency result in test [1], in test [2] and in test [4] was “inactive” in each case.
For the compound `CC(=O)OC1C(C)OC(Oc2c(-c3ccc(O)cc3)oc3cc(O)cc(O)c3c2=O)C(O)C1OC(C)=O` (stereo unspecified), the Potency entry in test [1], in test [2] and in test [7] was “inactive” in each case.
Take `O=C(NC1CCOCC1)c1ccc(-c2cc(-c3cn[nH]c3-c3ccccn3)ccn2)cc1`: the compound was called inactive in test [6]. Further, the Potency entry in test [1], in test [2], in test [3], in test [4], in test [7] and in test [5] was “inactive” in each case.
With `O=c1cc(-c2ccccc2)oc2cc(O)cc(O)c12`, the Potency result in test [1], in test [2], in test [3], in test [4], in test [7] and in test [5] was “inactive” in each case.
On to `COc1cc2nc(-c3ccc(N4CCN(C)CC4)cc3)nc(NCCN3CCOCC3)c2cc1OC`, for which the Potency is 9.35 µM (active) in test [1]; 0.0235 µM (active) in test [3]; 0.105 µM (active) in test [4]; 0.118 µM (active) in test [7]; 0.118 µM (active) in test [5].
Turning to `c1ccc2c(Cc3c[nH]c4ccccc34)c[nH]c2c1`, the compound was called inactive in test [6]. Also, the Potency result in test [1], in test [2], in test [3] and in test [5] was “inactive” each time. For the same compound, the Potency in test [7] was 0.469 µM (active).
As for `CCCCCN(C)CCC(O)(P(=O)(O)O)P(=O)(O)O`, the Potency entry in test [1], in test [2], in test [3], in test [4], in test [7] and in test [5] was “inactive” each time. Also, in test [8], the result was inactive.
With `COCCOC(=O)C1=C(C)NC2=C(C(=O)CC(c3ccccc3OC)C2)C1c1cccc(O)c1` (stereo unspecified), the Potency result in test [1] and in test [3] was “inactive” each time.
In the case of `CC(C)(C)NC(=O)Nc1cccc(Nc2ncc(F)c(NC(C)(C)CO)n2)c1`, the Potency entry in test [1], in test [2], in test [4] and in test [7] was “inactive” throughout.
On to `O=C1c2ccccc2-[n+]2ccc3c([nH]c4ccccc43)c21`, for which the Potency is 3.32 µM (active) in test [1]; 7.43 µM (active) in test [2]; 1.05 µM (active) in test [3]; 3.32 µM (active) in test [4]; 0.662 µM (active) in test [7]; 2.35 µM (active) in test [5].
For `Cc1ccc(C(C)(O)c2nc3ccccc3s2)c(C)c1` (stereo unspecified), the Potency result in test [1] and in test [2] was “inactive” in each case. Moreover, the Potency in test [3] was 16.6 µM (active); in test [5], 7.43 µM (active).
With `CC(C)(C)Cn1c(N)nc2ccc(-c3[nH]c(C(C)(C)C)nc3-c3ccc(F)cc3)nc21`, the Potency entry in test [2], in test [3] and in test [4] was “inactive” in each case.
Turning to `O=C(NCc1ccccc1)c1csc(Nc2ccncn2)n1`, in test [6], the result was inactive. The figures for the Potency in test [3] and in test [7] were 8.33 µM (active) and 23.5 µM (active), respectively.
Regarding `CNC1CCC(N(Cc2cccc(-c3ccncc3)c2)C(=O)c2sc3c(F)ccc(F)c3c2Cl)CC1` (stereo unspecified), the outcome in test [6] was inactive. The Potency result in test [1] and in test [5] was “inactive” each time.
Take `O=c1c(-c2ccc(O)cc2)coc2cc(OC3O[C@H](CO)[C@H](O)[C@H](O)[C@H]3O)cc(O)c12` (stereo partly specified): the Potency result in test [1], in test [2], in test [3], in test [4] and in test [5] was “inactive” each time.
Regarding `CC(C)OC(=O)CCCC=CC[C@@H]1[C@H](C=C[C@@H](O)COc2cccc(C(F)(F)F)c2)[C@H](O)C[C@@H]1O`, the Potency result in test [2] and in test [3] was “inactive” each time.
For the compound `Nc1nc(F)nc2c1ncn2[C@@H]1O[C@H](COP(=O)(O)O)[C@@H](O)[C@H]1O`, the Potency result in test [2] is “inactive”. The Potency is 13.2 µM (active) in test [7] and 14.8 µM (active) in test [5].
On to `Clc1cc(Cl)cc(CNc2ncncc2-c2ccc3c(c2)OCO3)c1`, for which the Potency result in test [1], in test [2] and in test [4] was “inactive” each time.
In the case of `CC(=O)Oc1cc2c(s1)CCN(C(C(=O)C1CC1)c1ccccc1F)C2` (stereo unspecified), the Potency result in test [1] and in test [2] was “inactive” throughout. Moreover, the Potency in test [3] was 11.8 µM (active); in test [4], 10.5 µM (active); in test [5], 10.5 µM (active).
As to `CCS(=O)(=O)N1CC(CC#N)(n2cc(-c3ncnc4[nH]ccc34)cn2)C1`, the Potency result in test [1], in test [2], in test [3], in test [4], in test [7] and in test [5] was “inactive” each time.
